Rows were chosen to be rich in hits. Some 3.4% of all compounds tested hit in one or more screens of this group.
TEAD-YAP inh: TEAD-YAP interaction inhibition. HEK-TIYL cells, TEAD-Gal4/YAP UAS-luciferase luminescence. inhibition, % at 9.12 µM. 640,000 tested, 1.4% active; in the data active means inhibition above about 32%;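 further: 0% = median of test compound wells and 100% = reference inhibitor wells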
MITF inh: human MITF inhibition, primary screen. AlphaScreen MITF homodimerization, bead proximity signal. AID 1259374. inhibition, % at 2.6 µM. O75030. 650,000 tested, 0.91% active; in the data active means inhibition above about 50%;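 further: 0% = vehicle wells with protein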
FBW7 act: human FBW7 E3 ligase activation, primary screen | 650,000 tested, 0.13% active | Q969H0 | normalized activity (activation), % at 26.1 µM | AlphaScreen FBW7–phospho-cyclin E peptide binding, activator screen | AID 1259310; in the data active means normalized activity above about 1.9%;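 further: purified mutant Fbw7 with reduced substrate affinity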
GPR151 activ: human GPR151 activation; activation, % at 11.2 µM; 650,000 tested, 1% active; PathHunter beta-arrestin GPR151 cells, luminescence; Q8TDV0; in the data active means activation above about 4.9%;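 further: 0% = median of compound wells and 100% = cells with positive control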
GPR151 conf act: human GPR151 activation, confirmation screen; shares compounds with GPR151 activ; GPR151 PathHunter beta-arrestin cells, luminescence, 90 min; % of EA-reagent control over plate median; activation, % at 11.2 µM; 6,700 tested, under 10 active; AID 1508609;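 active means mean percent activation across replicates above the confirmation screen cutoff of 4.91%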
GPR119 ag: counter-screen for GPR151 activators: effect on human GPR119; shares compounds with GPR151 activ; GPR119 PathHunter beta-arrestin cells, luminescence, 90 min; 0 = compound-well median, 100 = enzyme-acceptor control; activation, % at 11.2 µM; 6,700 tested, 0.3% active; AID 1508611;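 active means mean percent activation in the counterscreen above 29.09%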;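 further: counterscreen on off-target GPR119 to flag nonselective hits from the GPR151 activator screen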
Target sequence (Q8TDV5 whole entry, looked up): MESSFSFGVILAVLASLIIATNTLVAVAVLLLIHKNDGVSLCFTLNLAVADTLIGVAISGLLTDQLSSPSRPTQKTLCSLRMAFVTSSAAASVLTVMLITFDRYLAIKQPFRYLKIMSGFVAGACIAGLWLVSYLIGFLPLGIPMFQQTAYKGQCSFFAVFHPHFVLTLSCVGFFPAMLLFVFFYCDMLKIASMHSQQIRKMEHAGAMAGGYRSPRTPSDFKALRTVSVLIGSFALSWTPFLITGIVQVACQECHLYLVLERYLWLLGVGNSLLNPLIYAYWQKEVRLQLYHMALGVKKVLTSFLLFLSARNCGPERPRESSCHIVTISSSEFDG
The depositor's hits bear a star; / = no result shown; ! = a repeat was not active.

SMILES | TEAD-YAP inh | MITF inh | FBW7 act | GPR151 activ | GPR151 conf act | GPR119 ag
Cc1ccc(C(=O)CSc2nnc(-c3ccccc3N)n2C)cc1 | -10 | -4 | 0 | 5.9* | 0 | -7
COc1cc(-c2cn[nH]c2)cc2c(=O)[nH]c(Cc3cccc(NC(=O)C(C)C)c3)nc12 | -5 | 10 | 1 | 0 | / | /
N/C(=N\OC(=O)c1ccccc1I)c1ccccn1 | -27 | -14 | 0 | -5 | / | /
CCOc1ccc(C(=O)Oc2coc(CSc3nnc(NC(C)=O)s3)cc2=O)cc1 | 5 | 15 | 0 | 3 | / | /
CC(=O)c1c(C)[nH]c(C(=O)COC(=O)c2ccc(-n3nc(C)cc3C)cc2)c1C | 10 | 0 | 0 | 7.7* | 0 | 6
CCCC(=O)NC(c1ccc(OC)c(OC)c1)c1cc([N+](=O)[O-])c2cccnc2c1O (stereo unspecified) | 17 | 45 | 0 | 0 | / | /
CCn1c(O)c(/C=C2\C=Nc3ccc(Br)cc32)sc1=O | -9 | 15 | 0 | 1 | / | /
Cc1nc2ncccc2c(=O)n1-c1ccc(NC(=O)c2ccco2)cc1 | 3 | 3 | 0 | 0 | / | /
NC(=O)N/N=C\c1cccc([N+](=O)[O-])c1 | 0 | 10 | 0 | 7.6* | -1 | -4
CC1(C)CC(=O)C2=C(C1)OC1=C(C(=O)CC(C)(C)C1)C2C=C(Cl)Cl | -9 | 8 | 1 | 6.6* | 0 | -10
CCOC(=O)C1=C(O)/C(=C/c2ccc(N(C)C)cc2)N=C1C | -2 | 15 | 0 | 12* | 0 | -5
CC(C)(C)OC(=O)NCC(=O)NC(Cc1ccc(OCc2ccccc2)cc1)C(N)=O (stereo unspecified) | -7 | -1 | 0 | 5.1* | 2 | 10
COc1ccc(Nc2nc(NC3CCCCC3)nc(NC3CCCCC3)n2)c(OC)c1 | 10 | 5 | 1 | -1 | / | /
COc1ccc2c(c1)c(CC(=O)Nc1ncccc1C)c(C)n2C(=O)c1ccc(Cl)cc1 | 6 | 16 | 0 | 0 | / | /
Cn1c(=O)n(C)c2cc(NS(=O)(=O)c3ccc(C(C)(C)C)cc3)ccc21 | 25 | 17 | 0 | 1 | / | /
Cc1ccc(NC(=O)COc2ccc(C(C)C)cc2)cc1 | 9 | 9 | 0 | 6.4* | 0 | -7
O=c1c2c(-c3ccccc3)csc2ncn1Cc1ccc([N+](=O)[O-])cc1 | 4 | 20 | 0 | 5.6* | -1 | -3
COc1ccc(Cl)cc1S(=O)(=O)NC(C)c1ccccc1 (stereo unspecified) | -1 | 1 | 0 | 1 | / | /
CCCCCCCCCCCCCCCC(=O)C(F)(F)F | / | 2 | 0 | 5.0*! | -1 | -10
OC1(c2ccc(OC(F)F)cc2)CSC(=Nc2cccnc2)N1CCCn1ccnc1 (stereo unspecified) | 11 | 0 | 0 | 0 | / | /
COc1ccc(NC(=O)NC(C)c2nc(-c3cccnc3)n[nH]2)cc1 (stereo unspecified) | -5 | 21 | 0 | -1 | / | /
COCCCNC(=O)CCCc1cn(C)c2ccccc12 | -8 | -6 | 0 | 6.6* | 0 | 1
Cc1ccc(-c2c(N3CCN(c4ccccc4F)CC3)c(=O)c2=O)cc1 | 0 | -10 | 0 | 3 | / | /
C/C(=N\Nc1ccc(C(F)(F)F)cc1[N+](=O)[O-])C1CC1 | 7 | 8 | 0 | 4 | / | /
CCOC(=O)c1nn(CCO)c2c1CN(Cc1cccc(Cl)c1)CC2 | 6 | 5 | 0 | 10* | 0 | 6
SMILES | TEAD-YAP inh | MITF inh | FBW7 act | GPR151 activ | GPR151 conf act | GPR119 ag
N#Cc1c(-c2ccncc2)cc(-c2ccc(Cl)cc2)nc1N | -7 | -11 | 0 | 5.4* | 0 | -2
COc1ccc(NC(=O)C(C)Oc2ccc3oc(=O)cc(C)c3c2)cc1 (stereo unspecified) | -1 | 22 | 0 | -1 | / | /
CC(C)(C)c1ccccc1Nc1ncnc2sccc12 | 2 | -8 | 0 | 1 | / | /
COc1cccc(/C=N/NC(=O)c2[nH]nc(-c3ccccc3)c2C)c1O | 10 | 25 | 0 | 7.6* | 0 | -13
O=C(NCCC1=CCCCC1)c1cccnc1SCc1cccc(Br)c1 | -3 | 5 | 0 | 1 | / | /
Cc1nnc(SCc2ccc(Cl)cc2)nc1C | -22 | 7 | 0 | 5.2* | 0 | -5
O=C(NCC(c1ccc2c(c1)OCO2)N1CCN(c2ccccc2F)CC1)c1cnccn1 (stereo unspecified) | -23 | 15 | 0 | 5.5* | 1 | 6
Cc1nn(Cc2ccccc2)c(Cl)c1/C=N/Nc1ccc(S(N)(=O)=O)cc1[N+](=O)[O-] | 10 | 9 | 0 | 5.2* | 1 | 3
Cc1ccc(S(=O)(=O)Nc2ccc(Cl)c([N+](=O)[O-])c2)cc1 | -9 | 12 | 0 | 6.3* | -1 | 2
COc1ccc(C2C(C(=O)OCC(C)C)=C(C)NC3=C2C(=O)CC(c2ccc(Cl)cc2)C3)cc1 (stereo unspecified) | 6 | -13 | 1 | 5.5* | 1 | 4
Cc1csc(SCC(=O)Nc2ccccn2)n1 | -3 | 2 | 0 | 6.2* | -1 | -12
CC(C)c1nnc2n1CCN(C(=O)c1cc(=O)c3ccccc3o1)CC2 | -22 | 3 | 0 | 7.3* | 1 | 2
Oc1ccc(O)cc1 | -27 | -4 | 0 | 5.1*! | 0 | -7
COc1ccccc1NCC(=O)N/N=C/c1cc(Br)ccc1O | 24 | 15 | 0 | 9.8* | 0 | -18
CN(C)c1ccc(C(=O)N2CCN(Cc3ccc4c(c3)OCO4)CC2)cc1 | -12 | -5 | -1 | 1 | / | /
CN1CCN(c2ccccc2NC(=O)c2ccc([N+](=O)[O-])o2)CC1 | 6 | -4 | 0 | 5.7* | 0 | -8
CN(C)C(=O)CN1CCN(c2nc3nonc3nc2N2CCCCCC2)CC1 | 3 | 8 | 0 | 4.9* | 0 | 5
Fc1ccc(CNc2nccn3c(-c4cccc5cccnc45)cnc23)cc1 | 9 | -21 | 0 | 1 | / | /
O=c1c2ccccc2nc(SCc2c(F)cccc2Cl)n1C1CC1 | -6 | -12 | 0 | 5.1* | 0 | 8
COc1cccc(CNC(=O)c2ccc3nc(-c4ccc(C)cc4)c(-c4ccc(C)cc4)nc3c2)c1 | 4 | -5 | 0 | 0 | / | /
COC(=O)c1ccccc1NC(=O)CN(c1ccccc1Cl)S(C)(=O)=O | -1 | 5 | 0 | 2 | / | /
CCc1cccc(OCC(=O)Nc2ccccc2C(N)=O)c1 | -22 | 0 | 0 | 10* | -1 | 7
COc1ccccc1Nc1nc(NCc2ccco2)c2ccccc2n1 | 4 | -7 | 0 | -1 | / | /

Compound activity as filed in PubChem BioAssay.
